Bioassay records deposited in PubChem BioAssay by several laboratories.
WT yeast gro inh – growth inhibition of WT strain, primary screen, mitochondrial fusion inhibitor project, WT and mutant strains, chemical genetic; 2.1% of 190,000 active; mitochondrial fusion phenotypic screen; AID 1362, 2008; inhibition, % at 10 µM; in the data active = inhibition above about 58%; tested in S. cerevisiae
Ins promoter up – insulin promoter activators in MIN6 cells, imaging, high-content screening, mouse beta cells; z-score at 5 µM; MIN6 insulin promoter-GFP reporter; stronger effect = higher value; AID 1625, 2009; 0.3% of 190,000 active;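 active = z-score above 3 at 5 µM with at least 500 cells counted in the well; inconclusive = wells under 500 cells, flagged as cytotoxic or low count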
Insulin prom inh – inhibitors of insulin promoter-driven GFP, primary screen, imaging, TRM-6 cells (human fetal islet line), eGFP reporter, cell count; reporter expression induced with tamoxifen; inhibition, % at 2 µM; 0.9% of 130,000 active; AID 1273, 2008;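 active = inhibition above the mean plus 3 SD, with well images judged a real hit on visual review, cut at about 60% in these data, passing the limit was not always enough; inconclusive = inhibition over the cutoff but images rejected on review; inactive = inhibition not above the cutoff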
Lmaj promast – Leishmania major promastigote growth inhibition, primary screen; Leishmania major promastigotes, resazurin fluorescence viability; inhibition, % at 10 µM; 9% of 200,000 active; AID 1063, 2008; in the data active = inhibition above about 50%;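 note: promastigotes grown with compound for 44 hours at 28 °C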
Autophagy HCS – autophagy modulators in MEF cells, primary screen, imaging, high-content, MEF GFP-LC3; MEF GFP-LC3 puncta imaging; test concentration mostly 10 µM; AID 463193, 2010; 0.98% of 190,000 active; calls only at 10 µM (by protocol);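 active = percentage of spot-positive cells more than 3 SD above its plate mean, without a fluorescence outlier flag or 80% toxicity; inconclusive = no clear call, values can overlap the other calls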;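 note: spot-positive cell cutoff set from DMSO-treated cells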
* = called active by the depositor; i = inactive; ? = inconclusive; / = not tested or not shown; + = active, no number. Rows were chosen to be rich in hits. Some 11% of all compounds tested hit in one or more screens of this group.

SMILES	WT yeast gro inh	Ins promoter up	Insulin prom inh	Lmaj promast	Autophagy HCS
CCOC(=O)c1c(-c2ccc(C)cc2)csc1NC(=O)CCN1CC(C)OC(C)C1 (stereo not drawn)	12.3	0.11	/	97.9*	i
O=C(Nc1cccc2nsnc12)c1cccnc1	-3.8	-0.01	29.6	78.2*	i
CCOc1ccc(NC(=O)Cc2ccccc2)cc1	-1.6	0.15	0.0	-1.5	i
COc1cccc(NC(=S)N2CCN(C/C=C/c3ccccc3)CC2)c1	15.7	-0.05	25.0	95.2*	i
CC[C@@H](C)[C@H](NC(=O)OC(C)(C)C)c1nnc(S(=O)(=O)Cc2cc(C)ccc2C)o1	66.1*	0.58	72.2*	-3.0	i
COc1ccc(/C=C/C(=O)O)cc1S(=O)(=O)N1CCCCC1	-9.7	0.1	/	-0.3	i
FC(F)(F)c1cc(Sc2ccccc2)nc(-c2ccccn2)n1	64.8*	-0.13	0.0	2.8	i
NC(=O)COc1ccc(-c2noc(COc3ccccc3[N+](=O)[O-])n2)cc1	2.2	0.62	41.7	-10.1	i
COCc1cc(C)nc(OC)c1C(N)=O	10.8	-0.86	53.3	-3.4	i
C/C(=N\Nc1ccc(F)cc1)c1ccncc1	23.3	1.02	-5.6	84.4*	i
O=C(Nc1ccc(Cl)c(Cl)c1)O/N=C/c1ccncc1	74.0*	-0.69	0.0	17.0	i
C/C(=C\C(=S)Nc1ccccc1)Nc1ccc2ccccc2c1	61.6*	-0.03	13.3	9.9	i
COc1ccccc1NC(=O)c1ccc([N+](=O)[O-])cc1[N+](=O)[O-]	0.6	/	-10.0	85.0*	i
Cc1nn(C(C)C)c(C)c1CN1CCCC(C(=O)c2cccc(OC(C)C)c2)C1 (stereo not drawn)	4.1	/	-60.9	20.5	i
Cc1ccccc1CN1CCN(CC(=O)NCc2ccccc2)C1=O	0.6	0.8	-270.0	-4.6	i
COc1ccc(N(CC(=O)Nc2cccc(N(C)S(C)(=O)=O)c2)S(=O)(=O)c2ccc(F)cc2)cc1	/	-0.14	/	/	/
COc1cccc(NC(=O)c2ccc(NCCCN3CCC(C)CC3)c([N+](=O)[O-])c2)c1	5.5	/	25.0	20.8	i
CCCOc1cc(CN2CCCCC2)cc(C(C)=O)c1	9.2	-0.3	-28.6	52.4*	i
CCOC(=O)c1oc2c(c1C)/C(=N/O)CCC2	5.9	/	87.5*	-3.0	i
CCNc1nc(NC(C)C)nc(Oc2ccc(/C=N/O)cc2)n1	13.1	/	30.0	12.3	i
C=C(C)C1CC=C(C)/C(=N/NC(=O)CNc2ccc(C)cc2C)C1 (stereo not drawn)	-6.7	-0.53	0.0	4.2	i
CCOc1ccc(NC(=O)CNC(=O)c2ccc([N+](=O)[O-])cc2)cc1	-8.5	-0.23	/	8.1	i
CN(CC(=O)Nc1ccc(OC(F)(F)F)cc1)C1CCCCC1	-7.7	-0.51	4.8	-1.8	i
CCOC(=O)c1c(NC(=O)CSC2=NN3CCCC(=O)N=C3S2)sc2c1CCCCC2	11.0	0.18	-21.9	-0.6	i
Cc1ccc(C)c(OCC(O)CN2CCC(CN3C(=O)c4cccc5cccc(c45)C3=O)CC2)c1 (stereo not drawn)	36.8	?	20.0	100.0*	i
SMILES	WT yeast gro inh	Ins promoter up	Insulin prom inh	Lmaj promast	Autophagy HCS
O=C(CNc1cccc([N+](=O)[O-])c1)N/N=C/c1ccc(F)cc1	2.1	-0.9	26.7	-2.3	i
COCCCNC(=S)N1CCCN(c2nc3c(C)c(C)ccc3cc2C#N)CC1	68.5*	-0.94	0.0	6.9	i
COc1ccc(/C=C(\C#N)C(=O)OCC(=O)NC(=O)NCCC(C)C)cc1	-1.3	/	-20.0	-2.0	i
COc1ccc(/C=C/C(=O)c2ccccc2)c(OC)c1	21.8	-0.26	/	74.2*	i
COc1ccc(C2NC(=O)CS2)cc1OC (stereo not drawn)	15.5	-0.42	/	-3.4	i
CC1(C)C(=O)Nc2ccccc2N1C(=O)CSc1ncccn1	0.8	/	/	-1.5	i
O=C1C2C3c4ccccc4C(c4ccccc43)C2C(=O)N1c1cccnc1 (stereo not drawn)	1.2	1.31	5.9	51.4*	i
CCCOc1ccc(OCCOCCN2CCc3ccccc3C2)cc1	13.1	-0.12	-27.0	96.9*	i
COc1cc(CNc2ncnc3c2[nH]c2ccc(C)cc23)cc(OC)c1	/	-0.39	/	/	/
CCCCn1c(N)c(NCCC(C)C)c(=O)[nH]c1=O	16.2	-0.16	82.1*	40.8	i
CC(NC(=O)c1cccs1)c1nnc(SCc2ccc(Cl)cc2Cl)n1C (stereo not drawn)	7.9	0.82	/	-0.5	i
CCN(CC)CCN(Cc1cc2ccc(C)c(C)c2[nH]c1=O)C(=S)NCc1ccco1	-1.6	-0.11	/	31.9	i
O=C1N/C(=C/c2ccc(Br)s2)C(=O)N1c1ccccc1	-6.2	-0.35	/	1.1	+
OCCC1CN(Cc2nc3ccccc3s2)CCN1C1CCCC1 (stereo not drawn)	4.0	0.01	/	66.8*	i
Fc1cccc(F)c1CN1CCN(c2ncccn2)CC1	-8.7	/	9.1	-0.3	i
CCCn1c(Sc2nc3c(c(=O)[nH]c(=O)n3C)n2CCC)nc2c1c(=O)[nH]c(=O)n2C	3.7	0.72	-30.0	-0.6	i
O=C(CN1CCN(C/C=C/c2ccccc2)CC1)Nc1cc([N+](=O)[O-])ccc1Cl	17.8	0.85	-8.1	55.9*	i
O=C(CNC(=O)c1cccc(F)c1)N/N=C/c1ccc(O)c([N+](=O)[O-])c1	7.4	-0.12	/	46.3	i
O=C(NC1CCCCC1)C(c1cccs1)N(Cc1cccs1)C(=O)c1cccs1 (stereo not drawn)	20.8	/	-156.2	98.7*	i
COCCNC(=S)Nc1ccc(Cl)c(Cl)c1	11.0	-0.33	5.9	7.3	i
COc1cc(OC)cc(-c2nnc(Sc3ccc(C=O)cc3[N+](=O)[O-])o2)c1	-8.8	0.66	-13.3	51.9*	i
CC(=O)Nc1ccc(NC(=O)C(C)OC(=O)CNS(=O)(=O)c2cccc(Cl)c2)cc1 (stereo not drawn)	-6.6	-0.11	/	82.3*	i
COCCOC(=O)c1[nH]c2c(c1C)C(=O)CC(c1ccccc1)C2 (stereo not drawn)	5.3	0.06	-87.0	6.7	+
CCOc1cc(-n2ncc(C#N)c2N)nc(SC)n1	10.3	-0.32	-29.4	-1.8	i
COc1ccc2cc3cc(C(=O)Nc4ccccc4N4CCN(C)CC4)oc3nc2c1	19.2	-2.87	-3.1	99.5*	+
CC(=O)NC(C)CCc1ccccc1 (stereo not drawn)	/	-0.35	/	/	/
CC(c1ccccc1)N1CCn2c(nc3cc(NC(=O)c4cccs4)ccc32)C1 (stereo not drawn)	4.8	/	30.8	98.9*	i
CC(NC(=O)CCN1N=C(c2ccccc2)CCC1=O)c1ccc2c(c1)OCCO2 (stereo not drawn)	11.2	0.13	-46.7	4.8	i
COc1ccc(-c2[nH]ncc2CN2CCC(N3CCSCC3)CC2)c(F)c1	0.2	/	-8.7	-0.6	i
C=C(C)C1CC=C(C)/C(=N/Nc2ccccc2[N+](=O)[O-])C1 (stereo not drawn)	30.0	-0.26	17.9	-0.8	i
